Source: PubChem BioAssay
Hits are enriched below; roughly 19% of the tested compounds scored in any of these assays.
AMA1 RON2 block = inhibitors of Plasmodium falciparum AMA1-RON2 interaction | actives 0.2% (n = 360,000) | AlphaScreen AMA1-biotinylated RON2 peptide binding | Potency, µM (doses to about 58.2 µM), for the others: at the top dose activity change, negative = inhibition, hits mostly inhibitors;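 also: potency is read from the fitted curve at half-maximal effect; 0% = vehicle wells and -100% = peptide control; nearly all actives have a fitted effect of over 45% in size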
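AMA1 (3D7) with his tag at 25 nM final met compounds first, then biotinylated RON2 peptide at 25 nM; detection used donor plus acceptor beads, 10 µg/mL apiece, read by AlphaScreen after 30 min at room temperature.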
Pf growth 48h = P. falciparum growth inhibition at 48 hours (one generation); P. falciparum luciferase growth in erythrocytes, 48 h; Potency, µM (doses to about 28.7 µM), for inactives: top-dose activity change, negative = inhibition, hits mostly inhibitors; actives 5.9% (n = 310,000); AID 504832; also: potency is read from the fitted curve at half-maximal effect; % is scaled to controls: 0 for no effect and ±100 for the full control effect
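Parasite viability was followed by luminescence of a genomically integrated firefly luciferase. Cultures held 0.1% parasitemia at 2% hematocrit (final), incubated under 5% CO2 at 37 C.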
Shiga toxin inh = Shiga toxin inhibition; Vero cells, Shiga toxin protein synthesis inhibition reporter; inhibition, % at 38.7 µM; actives 9.2% (n = 290,000); in the data active = inhibition mostly above about 28%, no sharp cut-off; inactive = mostly below about 43%; also: 0% is about no effect
CHX counter = counter-screen for Shiga toxin inhibitors: cycloheximide protein synthesis inhibition. actives 12% (n = 300,000). max response, %. cell reporter, cycloheximide protein synthesis inhibition counterscreen. AID 2314; in the data active = max response mostly above about 13%, no sharp cut-off; inactive = mostly below about 14%; also: read at 38.3 µM for the half of the compounds with a filed dose; 0% is about no effect
SARS PLP yeast = blocks SARS-CoV papain-like protease in a yeast assay; Potency, µM (doses to about 32.9 µM), for the others: at the highest dose activity, positive = growth rescue, hits mostly activators; AID 485353; S. cerevisiae expressing SARS-CoV PLpro, growth rescue; actives 0.19% (n = 330,000); calls by dose curve; also: potency is read from the fitted curve at half-maximal effect; 0% is about no effect; nearly all actives have a fitted effect of over 55% in size
Pf growth 96h = P. falciparum growth inhibition at 96 hours; actives 6.9% (n = 320,000); Potency, µM (top dose mostly 28.7 µM), for the others: at the highest dose activity change, negative = inhibition, actives largely listed as inhibitors; AID 504834; P. falciparum luciferase reporter growth, 96 h; also: potency is read from the fitted curve at half-maximal effect; % is scaled to controls: 0 for no effect and ±100 for the full control effect
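Parasite growth measured via integrated firefly luciferase reporter in P. falciparum. Infected erythrocytes at 2% hematocrit, 0.05% parasitemia final were treated 96 hours at 37 C under 5% CO2, and luminescence was read.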
The depositor's hits bear a star; i = inactive; u = inconclusive; x = not tested or not shown; [ ] = another dose, or the depositor's remark. Unless noted, calls follow the shape of the dose curve; as a rule, active = well fitted curve in the direction sought with a large enough effect; inconclusive = small, poorly fitted or top-dose-only effect, or another doubt; inactive = no such curve, though single readings can be large; an effect the other way counts as inactive or inconclusive.

SMILES	AMA1 RON2 block	Pf growth 48h	Shiga toxin inh	CHX counter	SARS PLP yeast	Pf growth 96h
CCC1=NN(C(=O)c2cccc([N+](=O)[O-])c2)C(O)(c2ccc(C)cc2)C1 (centres undefined)	57%	4.1µM*	11	4	5%	-24%
Fc1ccc(-c2csc(N3CCSCC3)n2)cc1	u	i	98*	32*	-1%	106%
O=C(Nc1ccccc1Cl)c1ccc(C(=O)Nc2ccccc2Cl)cc1	-17%	x	x	x	x	x
CCC(=O)N(C)/C=C1\Sc2ccccc2C1=O	-19%	-1%	148*	30*	-18%	1%
Nc1nc(SCc2c(Cl)cccc2Cl)n[nH]1	-7%	x	-8	-2	2%	1.3µM*
COc1ccc(Cl)cc1NC(=O)CN1CCC(n2nnc3cc(C)ccc32)CC1	-3%	u	-10	-7	-6%	8%
O=C(CNC(=O)c1ccccc1C(=O)O)c1ccccc1	12%	125%	62*	49*	12%	59%
O=C(N/C(=N\O)c1ccccc1)Nc1ccc(Cl)cc1	-1%	24%	48*	26	-2%	x
Cc1nc(-c2ccccn2)sc1C(=O)Nc1ccc(F)cc1	-15%	0%	5	19*	-11%	0%
Nn1c(COc2ccccc2)nc2ccccc2c1=O	6%	99%	57*	48*	5%	-2%
Cc1ccc2c(c1)C1CN(C)CCC1N2S(=O)(=O)c1ccccc1F (centres undefined)	8%	u	x	x	4%	u
COc1ccc(OCc2nnc(SCC(=O)Nc3cccc(C(C)=O)c3)o2)cc1	28%	6%	x	x	0%	-27%
Clc1ccc(OCc2nc(-c3ccncc3)no2)cc1	-8%	x	36	31*	3%	10µM*
CO[C@H]1CC[C@@]2(C)[C@@H](CC[C@@H]3[C@@H]2CC[C@@]2(C)[C@H]3C[C@H](C(=O)N[C@@H](CCCN=C(N)N)C(=O)NCC(=O)N[C@@H](CC(=O)O)C(N)=O)O[C@]23CCCO3)C1	-3%	x	x	x	-3%	x
COc1ncccc1C(=O)NC1CCCc2c1cnn2-c1cc(C)cc(C)c1 (centres undefined)	-5%	-15%	19	-1	-19%	12%
CCCCCCCCN1C(=O)[C@H](CC(=O)N2CCN(C(=O)OCC)CC2)C[C@@]2(C(=O)OC)CCCCC=C12	-3%	x	x	x	x	x
COC(=O)c1sccc1NC(=O)CC1C(=O)NCCN1C(=O)c1ccccc1 (centres undefined)	18%	-1%	-10	13*	1%	8%
CCOC(=O)c1cc(C(=O)OCC)c2ccccn2c1=O	10%	16%	-9	-1	1%	-2%[5.75 µM]
COc1ccc(C(CC(=O)O)NC(=O)c2ccco2)cc1 (centres undefined)	-4%	7%	3	-3	9%	x
CC(=O)C1=NN(c2ccc(Cl)cc2)C(c2ccc3c(c2)OCO3)N(C(C)=O)N1C (centres undefined)	-14%	12µM*	8	2	-3%	12µM*
Cc1cc(C(=O)NNC(=S)NC(=O)/C=C/c2ccccc2Cl)n[nH]1	-43%	x	59	13	10µM*	6%
C/C=C(/CC[C@@H](C)[C@H]1CCC2C3=CC[C@H]4[C@H](C)[C@@H](O)CC[C@]4(C)C3CC[C@@]21C)C(C)C (some centres undefined)	x	x	7	-2	x	x
C=C(C)CNC(=S)N/N=C/c1ccc(N2CCOCC2)cc1	17%	u	13	-3	u	u
Cc1cc2[nH]c(=O)c3ccccc3n2n1	3%	15%	-12	-3	2%	44%
CCOC(=O)CNc1nc(Cl)nc(Nc2ccc(Cl)cc2)n1	-6%	0%	-8	-1	-1%	2%
Oc1ccc(Br)cc1/C=N/NC(=S)NCCc1ccccc1	30%	4.7µM*	1	-5	-10%	2.3µM*
O=C(COC(=O)C12CC3CC(CC(Br)(C3)C1)C2)Nc1ccc2[nH]c(=O)[nH]c2c1	0%	-3%	x	x	1%	8%
CCOC(=O)c1c(S(=O)(=O)Nc2ccc(F)cc2C)c(C)n(C)c1C	-13%	-3%	-8	-1	-5%	15µM*
CCN=C1S/C(=C/c2ccc(-c3ccc(F)cc3)o2)C(=O)N1CC	6%	u	21	7	1%	14%
